In PubChem BioAssay (EPA / NIEHS):
Active and inactive are the calls of the source. Rule for the calls: active = hit-call score of the fitted dose curve at least 0.9, where 1 is the maximum; inactive = score below 0.9.

Assay: CEETOX_H295R_11DCORT: CeeTox H295R High-throughput Steroidogenesis Assay for 11-Deoxycortisol (11DCORT) (AID 2283432);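 for AC50: 11-deoxycortisol secreted into the medium measured by LC-MS/MS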
Conditions: actives raise or lower the signal
Summary of the method: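 H295R cells; 10 uM forskolin prestim 48 h; compound in 0.1% DMSO 48 h; media extracted with MTBE; 11-deoxycortisol by LC-MS/MS, 7-point standard curve; gain/loss vs DMSO baseline; viability by MTT in same wells.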

| Compound | AC50 | outcome |
| --- | --- | --- |
| CC1COc2ccccc2N1C(=O)C(Cl)Cl (stereo not drawn) | 25.2 µM (active) |  |
| O=C(O)c1ccc([N+](=O)[O-])cc1 |  | inactive |
| CC(C)c1cccc(O)c1 |  | inactive |
| C=CCOc1nc(OCC=C)nc(OCC=C)n1 | 25.9 µM (active) |  |
| O=c1cc(-c2ccccc2)oc2cc(O)cc(O)c12 |  | inactive |

Assay: CEETOX_H295R_OHPREG: CeeTox H295R High-throughput Steroidogenesis Assay for OH-Pregnenolone (OHPREG) (AID 2283434)
Conditions: actives raise or lower the signal
Summary of the method: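 Secreted 17alpha-hydroxypregnenolone measured by HPLC-MS/MS after liquid-liquid extraction. Human adrenal H295R cells received 48 h forskolin (10 uM) stimulation before 48 h chemical exposure at 0.1% final DMSO; MTT viability in same wells; bidirectional fit against DMSO.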

| Compound | AC50 | outcome |
| --- | --- | --- |
| CC(C)=CCCC(C)=CCCC(C)=CCO | 28.1 µM (active) |  |
| CSc1nc(NC2CC2)nc(NC(C)(C)C)n1 |  | inactive |
| CC1COc2ccccc2N1C(=O)C(Cl)Cl (stereo not drawn) | 3.66 µM (active) |  |
| O=C(O)c1ccc([N+](=O)[O-])cc1 |  | inactive |
| c1ccc(CCCc2ccccn2)cc1 |  | inactive |
| CC(C)c1cccc(O)c1 |  | inactive |
| C=CCOc1nc(OCC=C)nc(OCC=C)n1 | 38.6 µM (active) |  |
| O=c1cc(-c2ccccc2)oc2cc(O)cc(O)c12 |  | inactive |

Assay: CEETOX_H295R_CORTIC: CeeTox H295R High-throughput Steroidogenesis Assay for Corticosterone (CORTIC) (AID 2283437)
Conditions: actives raise or lower the signal
Summary of the method: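 Medium corticosterone was quantified by tandem mass spectrometry following 48 hours of chemical exposure (0.1% DMSO) in human H295R cells previously stimulated 48 hours with 10 uM forskolin. Viability checked by MTT; chemicals diluted and retested when viability fell below 70%.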

| Compound | AC50 | outcome |
| --- | --- | --- |
| CC1COc2ccccc2N1C(=O)C(Cl)Cl (stereo not drawn) | 9.46 µM (active) |  |
| O=C(O)c1ccc([N+](=O)[O-])cc1 |  | inactive |
| CC(C)c1cccc(O)c1 |  | inactive |
| C=CCOc1nc(OCC=C)nc(OCC=C)n1 | 31.7 µM (active) |  |
| O=c1cc(-c2ccccc2)oc2cc(O)cc(O)c12 | 5.66 µM (active) |  |

Assay: CEETOX_H295R_CORTISOL: CeeTox H295R High-throughput Steroidogenesis Assay for Cortisol (AID 2283438);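 note: cortisol secreted into medium quantified by LC-MS/MS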
Conditions: actives raise or lower the signal
Summary of the method: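 Cortisol measured by HPLC-MS/MS after MTBE extraction of medium from H295R cells exposed 48 h to chemical (0.1% DMSO), following 48 h prestimulation with 10 uM forskolin. Viability assessed by MTT in the same wells.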

| Compound | AC50 | outcome |
| --- | --- | --- |
| CC1COc2ccccc2N1C(=O)C(Cl)Cl (stereo not drawn) | 32.3 µM (active) |  |
| O=C(O)c1ccc([N+](=O)[O-])cc1 |  | inactive |
| CC(C)c1cccc(O)c1 |  | inactive |
| C=CCOc1nc(OCC=C)nc(OCC=C)n1 | 29.3 µM (active) |  |
| O=c1cc(-c2ccccc2)oc2cc(O)cc(O)c12 |  | inactive |

Assay: CEETOX_H295R_DOC: CeeTox H295R High-throughput Steroidogenesis Assay for DOC (AID 2283439)
Conditions: actives raise or lower the signal
Summary of the method: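 11-Deoxycorticosterone quantified in medium by MTBE extraction and HPLC-MS/MS after 48 h chemical exposure (0.1% DMSO) of forskolin-primed (10 uM, 48 h) H295R cells. Same-well MTT viability; data fitted bidirectionally against DMSO.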

| Compound | AC50 | outcome |
| --- | --- | --- |
| CC1COc2ccccc2N1C(=O)C(Cl)Cl (stereo not drawn) | 10.4 µM (active) |  |
| O=C(O)c1ccc([N+](=O)[O-])cc1 |  | inactive |
| CC(C)c1cccc(O)c1 |  | inactive |
| C=CCOc1nc(OCC=C)nc(OCC=C)n1 |  | inactive |
| O=c1cc(-c2ccccc2)oc2cc(O)cc(O)c12 | 12.2 µM (active) |  |
